# According to PubChem BioAssay (Tox21):
# Several values for one entry are separate records, joined by “and”; a condition that tells them apart may be missing. Equal values may be shown once. Inconclusive results are not listed. Unmarked numbers belong to inactive results. Activity calls are given as the source filed them. Calls come from the whole dose curve; as a rule, active = well fitted cell-killing curve with a large enough effect in the repeat runs; inconclusive = weak or mixed curves, or effect the other way; inactive = flat fitted curve, though single readings scatter.
# Test: qHTS RealTime-Glo MT Cell Viability Assay in HEK293 cells - 32 hour (AID 1224868); note: nearly all actives have a fitted effect of over 50% in size; for activity change, negative = cytotoxic: top concentration of the series differs between compounds
# Details: RealTime-Glo luminescence; series mostly up to 76.8 µM; activity change, negative = cytotoxic: at the top concentration
# From the text: National Center for Advancing Translational Sciences [NCATS]
# NIH Chemical Genomics Center [NCGC]
# U.S. Environmental Protection Agency [EPA]
# National Institutes of Environmental Health Sciences [NIEHS]
# National Toxicology Program [NTP]
# U.S. Food and Drug Administration [FDA]
# Measure of cell viability is critical in the cell-base assay. Analysis of cell viability is necessary for the characterization of cell responses to cytotoxic drugs and environmental stress. A RealTime-Glo MT Cell Viability Assay to monitor cell viability in real time of continues cell culture during 40 hours of compound treatment was used to screen Tox21 10K library compounds in Hek293 cells. The RealTime-Glo MT Cell Viability Assay is a nonlytic, homogeneous, bioluminescent method to measure cell viability in real time using a simple, plate-based method. The assay involves adding NanoLuc luciferase and a cell-permeant prosubstrate to cells in culture. Viable cells reduce the proprietary prosubstrate to generate a substrate for NanoLuc luciferase. This substrate diffuses from cells into the surrounding culture medium, where it is rapidly used by the NanoLuc Enzyme to produce a luminescent signal. The signal correlates with the number of viable cells, making the assay well suited for cytotoxicity studies.
# Tox21 Assay Protocol Summary:
# The mixture of Hek293 cell suspension and reagents were dispensed at 600cells/6 ul/well in 1536-well tissue culture treated black solid bottom plates using a Multidrop dispenser. After the assay plates were incubated at a 37 C/5% CO2 incubator for 5 hours, 23 nL of compounds dissolved in DMSO, positive and negative controls was transferred to the assay plate by a pintool work station. The plates were incubated at 37 C for 40 hours. The luminescence intensity were measured at 0h, 8h, 16h, 24h, 32h and 40h time points using ViewLux plate reader during compound treatment.
# % is set by controls: 0 for no effect and ±100 for the full control effect; potency is the fitted concentration of half-maximal effect.
SMILES,"activity change, negative = cytotoxic [%]",Potency
Cl/C=C\CCl,11.5,–
CC(C)(C)c1ccc(CSc2cnn(C(C)(C)C)c(=O)c2Cl)cc1,–,0.011 µM (active)
COP(=O)(CCC(=O)NCO)OC,11.7,–
C=CC(=O)OCC(COC(=O)C=C)(COC(=O)C=C)COC(=O)C=C,–,3.89 µM (active)
S=C=Nc1cccc2ccccc12,3.18,–
COc1cccc2c1C(=O)c1c(O)c3c(c(O)c1C2=O)C[C@@](O)(C(=O)CO)CC3OC1CC(N2CCOC(OC)C2)C(O)C(C)O1 (stereo not given in full),–,0.0301 µM (active)
COS(=O)(=O)c1ccc(C)cc1,18.3,–
CC(=O)/C=C/c1ccc2c(c1)OCO2,-8.69,–
ClC1=C(Cl)[C@]2(Cl)[C@@H]3[C@@H](Cl)[C@H](Cl)C[C@@H]3[C@@]1(Cl)C2(Cl)Cl,15.6,–
BrC(Br)C(Br)(Br)Br,–,43.9 µM (active)
COCC(=O)N(c1c(C)cccc1C)[C@H](C)C(=O)OC,1.2,–
CCC[CH2][Sn]([CH2]CCC)([CH2]CCC)[O]C(=O)c1ccccc1,–,0.389 µM (active)
CCCN(CCC)CCc1c[nH]c2ccccc12,-14.3,–
FC(Cl)(Cl)Cl,-2.51,–
Nc1ccccc1C(=O)Oc1ccc2ccccc2c1,-19.9,–
COC[C@H](C)N(C(=O)CCl)c1c(C)csc1C,18,–
CC(C)OC(=O)C(O)(c1ccc(Cl)cc1)c1ccc(Cl)cc1,–,21.9 µM (active)
N#C/C=C/c1ccccc1,-0.323,–
Oc1ccccc1Br,3.84,–
Clc1ccc(COC(Cn2ccnc2)c2ccc(Cl)cc2Cl)cc1 (stereo not given),–,18.2 µM (active) and 24.4 µM (active) and 9.52 µM (active)

SMILES,"activity change, negative = cytotoxic [%]",Potency
BrCC(Br)c1ccccc1 (stereo not given),0.469,–
CCOC(=O)CC(=O)CCl,–,43.6 µM (active)
N#CCCC(Br)(C#N)CBr (stereo not given),–,21.9 µM (active)
Nc1ccccc1C(=O)OC/C=C/c1ccccc1,–,24.6 µM (active)
CCN,20.3,–
Clc1ccc(-c2ccccc2)cc1,-19.4,–
COc1cc(C=O)cc2c1[C@H](COC(N)=O)[C@]1(OC(C)=O)ON2C[C@H]2[C@@H]1N2C(C)=O,–,0.0549 µM (active)
CC(=O)O[C@H]1CC[C@@]2(C)C(=CC[C@@H]3[C@@H]2CC[C@]2(C)C(=O)CC[C@@H]32)C1,–,49 µM (active)
CC(C)CCCCCOC(=O)c1ccccc1C(=O)OCCCCCC(C)C,-6.41,–
CCC(C)(C)C(=O)OC1=C(c2ccc(Cl)cc2Cl)C(=O)OC12CCCCC2,-5.08,–
CC(=O)c1cc(C(C)(C)C)cc2c1CCC2(C)C,-22.4,–
N#CNC#N,1.55,–
CC(C)(COCC1CO1)COCC1CO1 (stereo not given),-21.1,–
c1cc[c]([Sb]([c]2ccccc2)[c]2ccccc2)cc1,–,54.9 µM (active)
ClC1=C(Cl)C2(Cl)C3C(Cl)C=CC3C1(Cl)C2(Cl)Cl (stereo not given),–,49.2 µM (active) and 49 µM (active)
Fc1ccc(Oc2ccnc3cc(Cl)cc(Cl)c23)cc1,–,11 µM (active)
Clc1ccc(CO/N=C(\Cn2ccnc2)c2ccc(Cl)cc2Cl)c(Cl)c1,–,21.3 µM (active)
CN(C)C1CSSSC1,9.96,–
CN(C)C(=S)[S-].CN(C)C(=S)[S-].[Cu+2],–,1.34 µM (active)
CC(C)OC(=S)S,24.1,–
